Compound activity (PubChem)
Only some compounds are listed: those with a hit (about 8.7% of all), similar ones and a draw of the others.
Pf growth 96h = inhibits malaria parasite growth, 96 h. 320,000 compounds, 6.9% hits. Potency, µM (titrated, usually from 28.7 µM), inactives show at the highest dose activity change, negative = inhibition, usual class: inhibitors. P. falciparum luciferase reporter growth, 96 h
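Cell-based qHTS: luciferase-tagged P. falciparum in erythrocytes (2% hematocrit, 0.05% parasitemia final) incubated with compounds for 96 hours, 37 C, 5% CO2; luciferase detection reagent then added and luminescence measured.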
VACV mCherry inh = vaccinia inhibition (mCherry reporter). 310,000 compounds, 0.63% hits. AID 720579. Potency, µM (series often up to 36.5 µM), for inactives: top-dose activity change, negative = inhibition, actives largely listed as inhibitors. Vaccinia virus mCherry reporter infection, fluorescence; calls by dose curve; tested in A549 cells; note: nearly all actives have a fitted effect of over 35% in size
Pf growth 48h = inhibits P. falciparum growth in the first generation, 48 h. 310,000 compounds, 5.9% hits. Potency, µM (top dose mostly 28.7 µM), without a hit: at the top dose activity change, negative = inhibition, hits mostly inhibitors. AID 504832. P. falciparum luciferase growth in erythrocytes, 48 h
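Luciferase-expressing parasites in RBCs, 2% Hct / 0.1% parasitemia final; RPMI 1640 + 0.5% Albumax; 37 C, 5% CO2, one generation; luminescence read-out, lower signal = inhibition.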
AMA1-RON2 inh = disrupts binding of P. falciparum AMA1 to RON2; AlphaScreen AMA1-biotinylated RON2 peptide binding; Potency, µM (highest dose often 58.2 µM), for inactives: top-dose activity change, negative = inhibition, hits mostly inhibitors; 360,000 compounds, 0.2% hits; AID 720542;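 note: 0% = vehicle wells and -100% = peptide control; nearly all actives have a fitted effect of over 45% in size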
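AMA1 (3D7) with his tag at 25 nM final met compounds first, then biotinylated RON2 peptide at 25 nM; detection used donor plus acceptor beads, 10 µg/mL apiece, read by AlphaScreen after 30 min at room temperature.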
VACV Venus inh = inhibitors of vaccinia virus (Venus reporter) | Vaccinia virus Venus reporter expression, fluorescence | Potency, µM (series often up to 36.5 µM), for the others: at the top dose activity change, negative = inhibition, most hits filed as inhibitors | 330,000 compounds, 0.46% hits | AID 720580; calls by dose curve; tested in A549 cells; note: nearly all actives have a fitted effect of over 30% in size
Starred values were filed as active, the others as inactive; i = inactive; ? = inconclusive; . = no result given; [ ] = remark or other dose. Unless noted, calls come from the whole dose curve; as a rule, active = well fitted curve in the direction sought with a large enough effect; inconclusive = small, poorly fitted or top-dose-only effect, or another doubt; inactive = no such curve, though single readings can be large; an effect the other way counts as inactive or inconclusive. Unless noted, % is set by controls: 0 for no effect and ±100 for the full control effect; potency is the fitted concentration of half-maximal effect.

SMILES	Pf growth 96h	VACV mCherry inh	Pf growth 48h	AMA1-RON2 inh	VACV Venus inh
O=C(NCc1ccc(Cl)cc1)c1ccc2oc(=O)n(Cc3ccccc3)c2c1	.	-17%	.	.	-14%
CCN(C(=O)C1CCN(S(=O)(=O)c2ccc3c(c2)CCCN3C(C)=O)CC1)c1cccc(C)c1	.	2%	.	.	1%
CCOc1ccccc1NC(=O)CSc1nnc(CNC(=O)COc2ccc(Cl)cc2)o1	10µM*	-14%	6%	-10%	-2%
COc1cc(C2CC(=O)c3c([nH]c(C(=O)OCC4CCCCC4)c3C)C2)cc(OC)c1OC (stereo unspecified)	.	-15%	.	.	?
Oc1cc(Nc2ccncc2)cc2cccnc12	?	.	12µM*	.	.
O=C(NCC(=O)N(Cc1ccccc1)C(C(=O)NC1CCCC1)c1cccnc1)c1ccco1 (stereo unspecified)	17µM*	-5%	1%	54%	-7%
O=C(c1ccco1)N(CCC(c1ccccc1)c1ccco1)Cc1ccco1 (stereo unspecified)	?	-12%	?	-24%	-2%
C=CCC[C@H](Cc1ccc(F)cc1)C(=O)OC[C@@H](NC(=O)[C@@H](CC=C)CC(=O)N(CCO)Cc1ccccc1)C(C)(C)C	.	?	.	61%	13µM*
CN(CC1COCCO1)C(=O)c1cnn(-c2nccc(-c3ccccc3C(F)(F)F)n2)c1C1CC1 (stereo unspecified)	.	-13%	.	.	1%
COc1ccc(/C(C)=N/NC(=O)CNC(=O)c2cccs2)cc1OC	?	.	5%	12%	.
Cc1nc(N)nc(N)c1Oc1ccc(Cl)cc1	.	-4%	.	11%	-8%
COc1cccc(C(=O)Nc2ccc(C(=O)OCc3cc(=O)n4nc(C5CC5)sc4n3)cc2)c1	.	-17%	.	.	-17%
CC(NC(=O)c1ccc(F)cc1)c1nc2ccccc2[nH]1 (stereo unspecified)	.	-1%	.	.	0%
O=C(CSc1ccccc1)NCC(c1ccco1)N1CCCCC1 (stereo unspecified)	?	.	?	17%	.
CCOC(=O)N1CC=C2C(C#N)=C(N)C(C#N)(C#N)[C@H](c3ccc(OCC)c(OCC)c3)[C@H]2C1	8%	.	5.2µM*	-5%	.
CCC(C)C(NC(=O)c1ccccc1NC(=O)c1ccco1)C(=O)NNC(=O)c1ccncc1 (stereo unspecified)	?	-6%[7.34 µM]	10µM*	113%	?
CC(C)(C)NCC(=Cc1ccccc1)C(=O)c1ccccc1	.	10µM*	.	-4%	?
CCOC(=O)C1CCN(C(=O)Cn2cnc3sc(C)c(S(=O)(=O)N4CCCCC4)c3c2=O)CC1	-16%	-21%	?	0%	-13%
CC(=O)Nc1ccc(C(=O)N2CCCC(n3cc(C(=O)NCC(C)C)nn3)C2)cc1 (stereo unspecified)	.	i	.	.	-13%
COc1cc(OC)cc(C(=O)Nc2cc(-c3nc4cc(Cl)ccc4o3)ccc2Cl)c1	.	5%	.	.	1%
CCCCOc1[nH]c2nc(-c3ccco3)n(Cc3ccco3)c(=N)c2c1C#N	13%	?	5.9µM*	-10%	-23%
CCOC(=O)CSC1=Nc2ccccc2C2=NC(CC(=O)NCc3cccs3)C(=O)N12 (stereo unspecified)	?	-14%	10µM*	2%	-4%
Cc1cccc(N2CCN(C(=O)C3CCN(S(=O)(=O)N4CCOCC4)CC3)CC2C)c1 (stereo unspecified)	-21%	.	-15%	5%	.
Oc1c(Br)cc(Br)cc1CN1CCN(Cc2ccccc2)CC1	.	-28%	1.9µM*	?	-18%
CC(C)c1ccc(NC(=O)Nc2nc(C(N)COCc3ccccc3)cs2)cc1 (stereo unspecified)	.	?	.	3%	11µM*
COc1cc(Cl)c(C)cc1Nc1c2c(nc3ccccc13)CCC2	.	?	.	.	-28%
CCOC(=O)c1c(NC(=O)C(c2ccccc2)c2ccccc2)sc2c1C1CCN2CC1	?	.	2.1µM*	-29%	.
O=C(COc1ccc(/C=N/NC(=O)c2ccccc2O)cc1)Nc1ccc([N+](=O)[O-])cc1	12µM*	-12%	-7%	8%	-9%
CCc1ccc(C2CC(=O)c3c([nH]c(C(=O)OC4CCC(C)CC4)c3C)C2)cc1 (stereo unspecified)	.	-12%	.	.	-18%
Cc1c(C(=O)Nc2ccc(S(=O)(=O)N(C)C3CCN(C)CC3)cc2)oc2c(Cl)cccc12	2.6µM*	?	2.9µM*	-7%	?
